A selection: hits, their analogues and other compounds. The true share with any hit is near 2%.
697 NFkB inh: lowers PMA/ionomycin-induced NF-kB signal in 697 B cells; 697 B-cell NF-kB luciferase reporter, 16 h; inhibition, % at 4 µM; 330,000 tested, 0.33% active; in the data active = inhibition above about 35%
GalR3 antagonist: human GalR3 antagonism | HEK293 GalR3-CNG cAMP membrane potential fluorescence; galR3 body fused to GalR1 C-terminus | inhibition, % at 3 µM | O60755 | 360,000 tested, 0.44% active | AID 651719;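 active = inhibition above the screen-wide average plus 3 SD, cut at about 13% in these data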;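 also: forskolin and galanin both at EC90 stimulate the cells; cAMP rise reported by CNG channel membrane potential dye signal; 0% = forskolin plus galanin with DMSO and 100% = forskolin alone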
COUP-TFII inh: inhibitors of human COUP-TFII (NR2F2); HEK293T NGFI-A luciferase reporter, luminescence; P24468; inhibition, % at 8.6 µM; AID 686940; 370,000 tested, 0.7% active;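 active = inhibition above a per-plate cutoff, mean inhibition of test wells between control levels plus 3 SD, cut at about 38% in these data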;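 also: cells cotransfected with COUP-TFII expression vector driving the NGFI-A reporter; 0% = median of COUP-TF2 test wells and 100% = reporter-only cells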
Target sequence (P24468 whole entry, looked up): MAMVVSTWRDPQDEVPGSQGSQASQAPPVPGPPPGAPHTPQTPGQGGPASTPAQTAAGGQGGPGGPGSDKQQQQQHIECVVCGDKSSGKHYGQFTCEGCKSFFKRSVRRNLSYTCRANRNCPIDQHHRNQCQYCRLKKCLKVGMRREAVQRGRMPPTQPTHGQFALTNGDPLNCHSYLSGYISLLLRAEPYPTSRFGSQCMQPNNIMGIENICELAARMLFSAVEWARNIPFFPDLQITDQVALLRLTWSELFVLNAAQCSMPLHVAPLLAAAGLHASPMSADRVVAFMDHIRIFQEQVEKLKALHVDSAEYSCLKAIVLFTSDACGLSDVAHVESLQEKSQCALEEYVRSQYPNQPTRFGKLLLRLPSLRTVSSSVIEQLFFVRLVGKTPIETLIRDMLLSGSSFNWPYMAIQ
Jurkat NFkB inh: inhibitors of the PMA/ionomycin-induced NF-kB reporter in Jurkat cells | PMA/ionomycin-induced NF-kB luciferase reporter, luminescence | inhibition, % at 4 µM | 330,000 tested, 0.53% active | AID 435003; in the data active = inhibition above about 50%
Gli-Sufu antag: Gli-Sufu pathway antagonism. Sufu-KO-LIGHT fibroblasts, Gli luciferase reporter luminescence. AID 588413. 340,000 tested, 0.74% active. inhibition, % at 5 µM;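 active = inhibition above about 55%, limit read from the data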;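 also: 0% = DMSO-treated cells and 100% = wells with medium but no cells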
Jurkat NFkB conf: inhibitors of the PMA/ionomycin-induced NF-kB reporter in Jurkat cells, retest | inhibition, % at 4 µM | shares compounds with Jurkat NFkB inh | 2,700 tested, 27% active | Jurkat NF-kB luciferase, 16 h;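 active = inhibition reaching about 45% at 4 µM in either replicate, limit read from the data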;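 also: plate controls were PMA/ionomycin stimulated DMSO wells for no effect and unstimulated DMSO wells for full effect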
Active calls of the source: *.

How did Cc1ccc(Nc2cc(C)nn2-c2nc(C)cc(=O)[nH]2)cc1 do in these assays?
697 NFkB inh: -107; Jurkat NFkB inh: 97*; Gli-Sufu antag: 92*; Jurkat NFkB conf: 68*

How did COC(=O)[C@]12C[C@H](CC(=O)NCc3ccccc3)C(=O)N(CCc3ccc(OC)c(OC)c3)C1=C[C@H](C(C)C)O[C@@H]2C1CC1 do in these assays?
COUP-TFII inh: 8

Results for COc1cccc(OC)c1C(=O)Nc1ccc(N2CCN(C(=O)c3cccs3)CC2)cc1 ?
697 NFkB inh: -4; GalR3 antagonist: -2; COUP-TFII inh: 1; Jurkat NFkB inh: -1; Gli-Sufu antag: 5

How did Cc1ccc(S(=O)(=O)N2CCCC(C(=O)NCCN3CCC(Cc4ccccc4)CC3)C2)cc1 (stereo not given) do in these assays?
COUP-TFII inh: 21

Results for Cc1c(C)c2cccnc2c2ncccc12 ?
697 NFkB inh: -65; Jurkat NFkB inh: 78*; Gli-Sufu antag: 92*; Jurkat NFkB conf: 84*

Results for COc1ccccc1CNC(=O)N1CCC(c2nc3ccc(Cl)cc3[nH]2)CC1 ?
COUP-TFII inh: 6

What do the screens show for `CCOc1ccc(NC(=O)Nc2cc(OCC(F)(F)F)cc(OCC(F)(F)F)c2)cc1`?
697 NFkB inh: 0; GalR3 antagonist: -5; COUP-TFII inh: 5; Jurkat NFkB inh: 9; Gli-Sufu antag: 9

Results for COc1cc(CC(=O)OCC(=O)c2ccc3c(c2)OCCO3)cc(OC)c1OC ?
697 NFkB inh: 1; GalR3 antagonist: -2; COUP-TFII inh: -22; Jurkat NFkB inh: 61*; Gli-Sufu antag: -1; Jurkat NFkB conf: 38

What do the screens show for `Cc1[nH]c2ccccc2c1/C=N/Nc1ccccn1`?
GalR3 antagonist: -4; COUP-TFII inh: 5

What do the screens show for `O=C(CSc1ncn[nH]1)N1N=C2/C(=C/c3ccccc3)CCCC2C1c1ccccc1` (stereo not given)?
697 NFkB inh: 3; GalR3 antagonist: -7; COUP-TFII inh: 3; Jurkat NFkB inh: 3; Gli-Sufu antag: 2

Results for NC(=S)n1[nH]c(-c2ccc([N+](=O)[O-])cc2)c(N=Nc2cccc(Cl)c2)c1=O ?
697 NFkB inh: 8; GalR3 antagonist: 6; COUP-TFII inh: 22; Jurkat NFkB inh: 4; Gli-Sufu antag: 62*

How did Cc1ccccc1OCC1CNC(=O)O1 (stereo not given) do in these assays?
697 NFkB inh: 11; GalR3 antagonist: -3; COUP-TFII inh: 9; Jurkat NFkB inh: 0; Gli-Sufu antag: -2

What do the screens show for `CCN(CCc1ccccc1)c1ccc2c(c1)C1CC2CCN1C(=O)OCc1ccccc1` (stereo not given)?
GalR3 antagonist: -6; COUP-TFII inh: -6; Gli-Sufu antag: 1

What do the screens show for `CCOC(=O)[C@]12CCCCC/C=C\1N(CCc1ccc(Cl)cc1)C(=O)[C@H]2CC(=O)N1CCN(C(=O)C2CC2)CC1`?
COUP-TFII inh: 16

Results for O=C(Nc1ccc(Cl)cc1C(=O)NCc1cccnc1)c1ccc(Cl)cc1Cl ?
697 NFkB inh: -23; GalR3 antagonist: -3; COUP-TFII inh: 5; Jurkat NFkB inh: 51*; Gli-Sufu antag: 2; Jurkat NFkB conf: 11

How did CCN(CC)c1nc(C)nc2c1nnn2Cc1ccccc1 do in these assays?
COUP-TFII inh: -19

How did O=S1(=O)C=CCN1Cc1cn(Cc2ccc(C(F)(F)F)cc2)nn1 do in these assays?
COUP-TFII inh: -5

What do the screens show for `CC(C)c1ccc(NC(=O)CSc2nnc(-c3ccco3)n2C)cc1`?
COUP-TFII inh: 10

How did CC(C)Oc1ccc(C(CCN)C2CCCCC2)cc1 (stereo not given) do in these assays?
697 NFkB inh: 8; GalR3 antagonist: -11; COUP-TFII inh: 0; Jurkat NFkB inh: 56*; Gli-Sufu antag: 12; Jurkat NFkB conf: 11

What do the screens show for `CCNC(=O)O/N=C(\C)c1sc(-c2ccc(Cl)cc2)nc1C`?
697 NFkB inh: -143; GalR3 antagonist: -2; COUP-TFII inh: -23; Jurkat NFkB inh: -171; Gli-Sufu antag: -69; Jurkat NFkB conf: -100

How did COC(=O)c1[nH]c2c(c1C)C(=O)CC(c1cccs1)C2 (stereo not given) do in these assays?
697 NFkB inh: 0; GalR3 antagonist: 2; COUP-TFII inh: -64; Jurkat NFkB inh: 56*; Gli-Sufu antag: 30; Jurkat NFkB conf: 54*

What do the screens show for `COc1ccc(-c2cc(-c3ccccc3)c(C#N)c(S(C)(=O)=O)n2)cc1`?
697 NFkB inh: 30; GalR3 antagonist: -1; COUP-TFII inh: 5; Jurkat NFkB inh: 8; Gli-Sufu antag: -7

How did Cc1ccc(C(=O)N2CCC(Oc3cccnc3)CC2)cc1 do in these assays?
COUP-TFII inh: -2

How did COCCNC(=O)CCc1nnc(Cc2ccc(-c3ccccc3)cc2)o1 do in these assays?
697 NFkB inh: -10; GalR3 antagonist: 9; COUP-TFII inh: -10; Jurkat NFkB inh: 9; Gli-Sufu antag: 9

How did CCOC(=O)c1ccccc1NC(=O)Cn1c(-c2nonc2N)nc2ccccc21 do in these assays?
697 NFkB inh: 15; GalR3 antagonist: 0; COUP-TFII inh: -70; Jurkat NFkB inh: 82*; Gli-Sufu antag: 48; Jurkat NFkB conf: 61*

How did COC[C@@H]1CCCN1c1ccc2c(c1)O[C@H]1CCN(C1)S2(=O)=O do in these assays?
COUP-TFII inh: -1

Results for Cc1ccc(NC(=O)CSc2nc(-c3ccco3)cc(C(F)(F)F)n2)cc1C ?
697 NFkB inh: -45; GalR3 antagonist: -4; COUP-TFII inh: -3; Jurkat NFkB inh: 71*; Gli-Sufu antag: 7; Jurkat NFkB conf: 49*

How did Cc1cnc(NC(=O)C2CC(=O)N(c3cccc(Cl)c3)C2)s1 (stereo not given) do in these assays?
697 NFkB inh: 0; GalR3 antagonist: -3; COUP-TFII inh: -3; Jurkat NFkB inh: 75*; Gli-Sufu antag: -199; Jurkat NFkB conf: 72*

How did COc1cc(OC)c2c(-c3cccc(-c4ccc(O)cc4)c3)cc(=O)oc2c1 do in these assays?
697 NFkB inh: -16; GalR3 antagonist: -5; COUP-TFII inh: 4; Gli-Sufu antag: 5

Results for COc1ccc(C(CCOC(=O)Oc2ccccc2)c2cc(OC)c(OC)c(OC)c2)cc1 (stereo not given) ?
COUP-TFII inh: -10

What do the screens show for `CCN(C[C@@H]1[C@@H](c2ccccc2)[C@H](CO)N1S(C)(=O)=O)C(=O)C1CCC1`?
COUP-TFII inh: 12

How did COC(=O)[C@H](CC(C)C)N(CCCc1cn(Cc2ccccc2)nn1)S(=O)(=O)c1ccc(F)cc1Br do in these assays?
COUP-TFII inh: -3

What do the screens show for `O=C(C1CCCN(S(=O)(=O)c2cccc3ccccc23)C1)N1CCN(Cc2ccccc2)CC1` (stereo not given)?
COUP-TFII inh: 5

Source: PubChem
